Measurements reported in PubChem BioAssay (NCI).
This is part of a sample that, as a whole, favours compounds with a hit. Of some 83,000 tested, about 20% had one in any assay.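 Single-concentration screen, 48 h exposure, 96-well plates. Endpoint: percent growth. Below 10 = active.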 A number with no mark means an inactive call. Calls of active or inactive are those of the source.

tested on: HL-60(TB) leukemia; assay: NCI-60 one-dose screen, 48 h (100 = growth as untreated, 0 = no growth, -100 = all killed); conditions: 10 µM unless noted

**Q.** With `N#Cc1c(-c2ccccc2)cc(-c2ccccc2)n(CC(=O)O)c1=O` as the molecule, how does the growth read?
**A.** 23.6%

**Q.** `O=c1ccc(-c2nc(N3CCOCC3)c3ccccc3n2)c[nH]1` was tested. Which growth did it give?
**A.** 95.8%

**Q.** `CCCCCCNC(=O)Oc1ccc(/C(=C(\C)c2ccccc2)c2ccc(OCCN(CC)CC)cc2)cc1` was tested. Which growth did it give?
**A.** 9.56% (active)

**Q.** Which growth does the source give for `COc1ccc(N=Nc2cc(OC)c(OC)c(OC)c2)cc1` here?
**A.** 42.4%

**Q.** `O=C(/C=C/C=C/c1c(C2CC2)nc2ccccc2c1-c1ccc(F)cc1)c1cccs1` was tested. Which growth did it give?
**A.** -17.5% (active)

**Q.** `O=C(Cc1csc2nc(-c3ccc(Cl)cc3)cn12)N/N=C/c1ccccc1O` was tested. Which growth did it give?
**A.** -3.5% (active)

**Q.** With `COc1cc2c(cc1C)NC(=O)/C2=C\c1c[nH]c2ccccc12` as the molecule, how does the growth read?
**A.** 47.5%

**Q.** How did the growth turn out when `CCCc1n(Cc2ccc3ccccc3n2)cc[n+]1Cc1ccc2ccccc2n1` was run?
**A.** -31.2% (active)

**Q.** `NC(=O)c1nc2c([nH]c1=O)CCCC2` was tested. Which growth did it give?
**A.** 101%

**Q.** Which growth does the source give for `NCCCCCNc1noc(Cc2c[nH]c3cc(Br)ccc23)n1` here?
**A.** -48.8% (active)

**Q.** `CCCc1cc(CCC)n2nc(N)nc2n1` was tested. Which growth did it give?
**A.** 105%

**Q.** With `O=C(Nc1cccc(C(F)(F)F)c1)Oc1ccc(Cl)c2cccnc12` as the molecule, how does the growth read?
**A.** -10.6% (active)

**Q.** How did the growth turn out when `COc1ccc(/C=C/C(C)=N/OCC(=O)O)cc1` was run?
**A.** 89.1%

**Q.** Which growth does the source give for `COc1ccc2c(c1)C(C)Cc1c(Cl)nc(C)nc1N2C` (stereo not given) here?
**A.** 11.3%

**Q.** For `CC1OC(n2c3ccccc3c3c4c(c5c6ccccc6[nH]c5c32)C(=O)N(CCN[C@H]2CCC[C@@H]2N)C4=O)CC(O)C1O` (stereo not given in full), which growth is on record?
**A.** 54.3%

**Q.** With `COc1ccc(NC(=S)Nc2ccccn2)cc1` as the molecule, how does the growth read?
**A.** 84.9%

**Q.** `NCCSSC/C=C\CSSCCN` was tested. Which growth did it give?
**A.** 59.1%

**Q.** For `CSC(=S)N/N=C(\C)c1ccccn1`, which growth is on record?
**A.** -12.1% (active)

**Q.** Which growth does the source give for `CCC(=O)NC1=C(Cl)C(=O)C(NC(=O)CC)=C(Cl)C1=O` here?
**A.** -51.1% (active)

**Q.** `CC(C)(C)c1cc(C=Nc2cccc(C(F)(F)F)c2)c(O)c(C(C)(C)C)c1` was tested. Which growth did it give?
**A.** 90.1%

**Q.** Which growth does the source give for `O=S1(=O)NCCN1CCNc1nccc(-c2c(-c3cccc(O)c3)nc3sccn23)n1` here?
**A.** 111%

**Q.** With `Cc1c(NC(=O)OC[C@@H]2COCCN2)cn2ncnc(Nc3ccc4c(cnn4Cc4cccc(F)c4)c3)c12` as the molecule, how does the growth read?
**A.** -25.6% (active)

**Q.** Which growth does the source give for `COc1ccc(Nc2ccnc(NCCNc3ccnc4cc(Cl)ccc34)n2)cc1` here?
**A.** 39%

**Q.** Which growth does the source give for `COc1cc(OC)c2c(=O)c3c(CC=C(C)C)cc(OC)c(O)c3oc2c1` here?
**A.** 96.7%

**Q.** For `COc1ccc(-c2nc3ccc(Cc4ccc5nc(-c6ccc(OC)cc6)[nH]c5c4)cc3[nH]2)cc1`, which growth is on record?
**A.** 9.66% (active)

**Q.** How did the growth turn out when `CCN1CCN(C(=O)[C@]23CC[C@@H](C)[C@H](C)[C@@H]2C2=CC[C@@H]4[C@@]5(C)C/C(=C/c6cccnc6)C(=O)C(C)(C)[C@@H]5CC[C@@]4(C)[C@]2(C)CC3)CC1` was run?
**A.** -38.2% (active)

**Q.** `CCN1C(=O)N(CC)C2C1NN=c1s/c(=C\c3ccccc3F)c(=O)n12` (stereo not given) was tested. Which growth did it give?
**A.** -48.1% (active)

**Q.** `CN(C)c1ccc(/C=C2\C=C(c3nc4ccccc4s3)OC2=O)cc1` was tested. Which growth did it give?
**A.** 94.8%

**Q.** How did the growth turn out when `Cc1cc(NC(=O)Nc2cc(Cl)ccc2C)no1` was run?
**A.** 88.4%

**Q.** `Cn1cc(C(=O)NCCC(=N)N)cc1NC(=O)CN=C(N)N` was tested. Which growth did it give?
**A.** 102%

**Q.** How did the growth turn out when `Nc1nc2c(c3ncccc13)C(c1ccccc1)Cc1ncccc1-2` (stereo not given) was run?
**A.** 65.9%

**Q.** For `CCCCCCCCCCCCSC1=CC(=O)C=CC1=O`, which growth is on record?
**A.** -32.3% (active)

**Q.** With `COC(=O)Nc1nc2ccc(C(=O)c3cccs3)cc2[nH]1` as the molecule, how does the growth read?
**A.** -45.1% (active)

**Q.** Which growth does the source give for `O=C(CCN1CCCC1)Nc1ccc2c(Nc3ccc(F)cc3)c3ccccc3nc2c1` here?
**A.** -54.9% (active)

**Q.** `COc1ccc(NC(=O)c2ccc(Cl)cc2Cl)cc1` was tested. Which growth did it give?
**A.** 103%

**Q.** How did the growth turn out when `O=C(CCN1CCCCC1)c1ccc2ccccc2c1` was run?
**A.** 112%

**Q.** With `Cc1cccc(Oc2ccc(Nc3ncnc4ccc(NC(=O)CN(C)C)cc34)cc2Cl)c1` as the molecule, how does the growth read?
**A.** -48% (active)

**Q.** How did the growth turn out when `N/C(=N\c1nc2ccccc2s1)NC(=O)Nc1cccc(Cl)c1` was run?
**A.** 3.43% (active)

**Q.** How did the growth turn out when `COc1ccccc1C(=O)Nc1cccc(-c2cc(=O)c3c(OC)c(OC)c(OC)cc3o2)c1` was run?
**A.** 57.7%

**Q.** `CC(C)=CC/C=C(/C)[C@H]1CC[C@]2(C)[C@@H]1CC[C@@H]1[C@@]3(C)CCC(=O)NC(C)(C)[C@@H]3CC[C@]12C` was tested. Which growth did it give?
**A.** -22.1% [100 µM] (active)
